# From the OligoGym collection
# How the values were obtained:
# Experiment in all cases: pooled miR-30 sensor sort-seq; sequence = guide strand
# Settings in all cases: shRNA
# [1] = biological target: COMMD8
# [2] = biological target: COL4A3BP
# [3] = biological target: COMMD10
# [4] = biological target: COQ3
# [5] = biological target: COQ9
# [6] = biological target: COPS8
# [7] = biological target: CORIN
# [8] = biological target: COPS7A
# Further: reference of the scale not given here.
sequence,measurement,setting,value
TATTTTGTGAAGAAGCTGCGGG,sensor-assay potency score (higher = more potent),[1],0.366
TCGACATTCATCAAAATCGTGA,sensor-assay potency score (higher = more potent),[2],-0.678
AACAGTGTGATAATCTTGGTAC,sensor-assay potency score (higher = more potent),[1],-0.396
TTATTTTTCAAAACTACCCAAC,sensor-assay potency score (higher = more potent),[2],-0.396
TTGTCTAAGATGAATGTTCTCT,sensor-assay potency score (higher = more potent),[3],0.187
TAGAAATCAAACAACTCCTTGT,sensor-assay potency score (higher = more potent),[3],0.836
TTTTACATCTAGATGCAGGCTT,sensor-assay potency score (higher = more potent),[1],0.949
TACCTGAAACTCTTTATTCTGT,sensor-assay potency score (higher = more potent),[4],-0.297
TTAGCTTGGAGCTCTTCTGTTT,sensor-assay potency score (higher = more potent),[4],-0.684
TTGGTCTGGTATTAGGAACTGA,sensor-assay potency score (higher = more potent),[5],-0.609
TTCTGCTCATCTGAAGACCTTA,sensor-assay potency score (higher = more potent),[5],-0.0401
TTTCTGGGCAGAACCATTCTTG,sensor-assay potency score (higher = more potent),[6],-0.632
TTACATTTCTACGTTTGTCAGT,sensor-assay potency score (higher = more potent),[6],-0.228
TATGGTTCTGTATTCATTGAAA,sensor-assay potency score (higher = more potent),[4],-1.12
TAGGATTTGAACCATATGGTTC,sensor-assay potency score (higher = more potent),[4],-0.787
TTCTTTTCCAAAGATATCTTGC,sensor-assay potency score (higher = more potent),[6],-0.431
ATTCTTTGTCCTACTGACCAAA,sensor-assay potency score (higher = more potent),[6],-1.48
TATTAGGAACTGAAGAAGCAGC,sensor-assay potency score (higher = more potent),[5],-1.33
TTTTCAATCACACAGTTGCAGT,sensor-assay potency score (higher = more potent),[5],-1.24
AAACAGGAAAAGATCGTCCTGT,sensor-assay potency score (higher = more potent),[4],0.479
TAGAGCATTCCTACCACTGTTT,sensor-assay potency score (higher = more potent),[4],-0.0231
TTTTTGAAACTAAAGGCGCTTT,sensor-assay potency score (higher = more potent),[6],-0.00727
TAGTCCTCCTCCTCCTCGCCGC,sensor-assay potency score (higher = more potent),[5],-1.01
TCCTCTTCTAGCACACGTGTGA,sensor-assay potency score (higher = more potent),[5],-0.72
ATTTGTAAGAATAACATCGGAC,sensor-assay potency score (higher = more potent),[7],-0.147
TTCATTGCATCATTAACCCGGT,sensor-assay potency score (higher = more potent),[5],0.189
TTGGTTGGCACGGCTCACCTGC,sensor-assay potency score (higher = more potent),[8],-0.606
TTCTTCACATAAACCGCCGAGG,sensor-assay potency score (higher = more potent),[4],-1.27
TTTCAAAGCTCTTTCAATCTGT,sensor-assay potency score (higher = more potent),[5],0.272
TTGTGTTGTAGATGGCAGCCAG,sensor-assay potency score (higher = more potent),[5],-0.498
TAACACTTGACAGCAGCACTGT,sensor-assay potency score (higher = more potent),[4],-0.0361
TTGATGGTTGTATAGATCCCAG,sensor-assay potency score (higher = more potent),[6],-1.45
TAGAAGCTGACCATACACTGGG,sensor-assay potency score (higher = more potent),[6],0.625
TATGGAGCAAATATAAAGCTAG,sensor-assay potency score (higher = more potent),[6],-0.121
TTGTTGCATCTCTAAGTGCTTC,sensor-assay potency score (higher = more potent),[6],-1.16
TATTAGCTCACTGCCATCCTTC,sensor-assay potency score (higher = more potent),[5],-0.456
TTAATGTTCTCATCCACAGGGT,sensor-assay potency score (higher = more potent),[4],0.284
TAGTAATGAATAAAGAACCACC,sensor-assay potency score (higher = more potent),[4],-0.744
TTGCAGATTTTATAGCAGGTGG,sensor-assay potency score (higher = more potent),[6],-0.905
TTATTCAGACTGTTGTTCGGGT,sensor-assay potency score (higher = more potent),[7],0.501
TATTTTATCACATAGTAAGGAA,sensor-assay potency score (higher = more potent),[6],-0.329
TTGATATACATCCAGAATGGGG,sensor-assay potency score (higher = more potent),[7],-1.35
